Our source for the binding signal values is article PMC7862700, “An all-to-all approach to the identification of sequence-specific readers for epigenetic DNA modifications on cytosine”.

Assay in all cases: DAPPL (digital affinity profiling via proximity ligation, sequencing); 10 mM Tris-HCl pH 7.5, 50 mM NaCl, 1 mM DTT, 4% glycerol, room temperature, 30 min; GST-TFs on glutathione beads, 16-mer random dsDNA library, 0.1% formaldehyde crosslink after washing; high values mean tight binding
The target in one assay is T1, FEV (Homo sapiens, UniProt Q99581 1-238).
T1 sequence: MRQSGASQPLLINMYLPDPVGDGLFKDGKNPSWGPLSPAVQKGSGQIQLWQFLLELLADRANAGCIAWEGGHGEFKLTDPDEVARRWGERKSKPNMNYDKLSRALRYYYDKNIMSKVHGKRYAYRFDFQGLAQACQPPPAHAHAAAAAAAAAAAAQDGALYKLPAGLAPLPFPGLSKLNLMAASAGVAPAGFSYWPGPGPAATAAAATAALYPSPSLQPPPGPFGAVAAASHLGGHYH
The following applies: protein: recombinant; tags: N-terminal GST; dsDNA, one strand shown. The method, boiled down:
(§1)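 Sequencing on an Illumina NextSeq500 followed washing, crosslinking with 0.1% formaldehyde, proximity ligation (BsaI/T4 ligase, 1 h, 37 °C) and PCR amplification of pools that had been incubated for 30 min at room temperature with 200 nmole of a random double-stranded 16-mer DNA library in Tris/NaCl/DTT/glycerol buffer. Each pool held DNA-barcoded human transcription factors, expressed in yeast as GST fusions and captured on glutathione beads, plus a tag-only sample. Binding signal is a hexamer's read frequency for a factor divided by its frequency in the tag-only sample.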

The next assay addresses ETV5 (Homo sapiens, UniProt P41161 1-510). The following applies: protein: recombinant; tags: N-terminal GST; dsDNA, one strand shown. The method, boiled down: as §1
For the next assay, the target named is HSF1 (Homo sapiens, UniProt Q00613 1-529). The following applies: protein: recombinant; tags: N-terminal GST; chain copies: 3; dsDNA, one strand shown. The method, boiled down: as §1
For the next assay, the target named is T2, SPIC (Homo sapiens, UniProt Q8N5J4 1-248).
T2 sequence: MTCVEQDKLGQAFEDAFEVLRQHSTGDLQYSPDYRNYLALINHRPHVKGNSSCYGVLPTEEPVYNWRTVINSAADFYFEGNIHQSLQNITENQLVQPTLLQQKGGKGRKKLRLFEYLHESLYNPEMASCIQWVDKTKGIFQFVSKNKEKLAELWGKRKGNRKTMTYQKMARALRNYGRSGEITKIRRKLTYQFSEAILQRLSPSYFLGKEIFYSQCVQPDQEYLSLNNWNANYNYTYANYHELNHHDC
The following applies: protein: recombinant; tags: N-terminal GST; dsDNA, one strand shown. An outline of the steps:
as §1

The target of another assay is ELF4 (Homo sapiens, UniProt Q99607 1-663). The following applies: protein: recombinant; tags: N-terminal GST; dsDNA, one strand shown. The method, boiled down:
as §1

A further assay concerns the target T3, ELK4 (Homo sapiens, UniProt P28324-2 1-405).
T3 sequence: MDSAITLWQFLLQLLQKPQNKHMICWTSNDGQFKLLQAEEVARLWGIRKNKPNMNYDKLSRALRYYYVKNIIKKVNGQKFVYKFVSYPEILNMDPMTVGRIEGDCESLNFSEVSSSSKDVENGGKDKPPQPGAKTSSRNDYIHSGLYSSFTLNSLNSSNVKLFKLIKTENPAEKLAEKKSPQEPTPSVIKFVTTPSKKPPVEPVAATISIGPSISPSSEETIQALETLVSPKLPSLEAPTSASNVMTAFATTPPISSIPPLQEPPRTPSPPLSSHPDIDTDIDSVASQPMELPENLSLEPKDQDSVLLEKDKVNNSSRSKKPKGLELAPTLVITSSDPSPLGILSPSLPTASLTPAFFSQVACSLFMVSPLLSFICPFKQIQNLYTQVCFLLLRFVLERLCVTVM
The following applies: protein: recombinant; tags: N-terminal GST; dsDNA, one strand shown. The method, boiled down: as §1

The next assay has as its target T4, ETV2 (Homo sapiens, UniProt O00321 1-342).
T4 sequence: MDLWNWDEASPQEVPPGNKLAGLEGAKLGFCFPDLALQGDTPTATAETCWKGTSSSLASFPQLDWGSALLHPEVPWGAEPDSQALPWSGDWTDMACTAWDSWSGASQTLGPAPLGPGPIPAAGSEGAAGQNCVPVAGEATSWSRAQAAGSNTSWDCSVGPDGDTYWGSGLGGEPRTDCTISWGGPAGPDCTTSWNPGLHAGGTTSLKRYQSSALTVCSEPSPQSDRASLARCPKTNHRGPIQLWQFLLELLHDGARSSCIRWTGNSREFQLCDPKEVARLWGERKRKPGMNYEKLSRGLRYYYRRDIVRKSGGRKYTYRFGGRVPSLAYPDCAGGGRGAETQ
The following applies: protein: recombinant; tags: N-terminal GST; dsDNA, one strand shown. The method, boiled down: as §1

In the next assay the target is T5, ELF3 (Homo sapiens, UniProt P78545 1-371).
T5 sequence: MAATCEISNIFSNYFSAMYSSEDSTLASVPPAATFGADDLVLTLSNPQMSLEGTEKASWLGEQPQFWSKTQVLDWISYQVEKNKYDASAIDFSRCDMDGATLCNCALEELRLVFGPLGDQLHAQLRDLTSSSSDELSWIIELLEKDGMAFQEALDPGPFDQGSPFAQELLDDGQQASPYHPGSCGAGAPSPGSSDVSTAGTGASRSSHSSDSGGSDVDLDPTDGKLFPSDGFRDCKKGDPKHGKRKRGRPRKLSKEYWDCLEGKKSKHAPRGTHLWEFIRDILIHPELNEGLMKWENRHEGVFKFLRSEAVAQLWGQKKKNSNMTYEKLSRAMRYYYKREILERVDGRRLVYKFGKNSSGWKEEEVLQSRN
The following applies: protein: recombinant; tags: N-terminal GST; dsDNA, one strand shown. The method, boiled down:
as §1

A further assay has as its target CRX (Homo sapiens, UniProt O43186 1-299). The following applies: protein: recombinant; tags: N-terminal GST; dsDNA, one strand shown. The method, boiled down: as §1
A further assay addresses ETV1 (Homo sapiens, UniProt P50549 1-477). The following applies: protein: recombinant; tags: N-terminal GST; dsDNA, one strand shown. An outline of the steps: as §1
Another assay deals with T6, ERF (Homo sapiens, UniProt P50548 1-548).
T6 sequence: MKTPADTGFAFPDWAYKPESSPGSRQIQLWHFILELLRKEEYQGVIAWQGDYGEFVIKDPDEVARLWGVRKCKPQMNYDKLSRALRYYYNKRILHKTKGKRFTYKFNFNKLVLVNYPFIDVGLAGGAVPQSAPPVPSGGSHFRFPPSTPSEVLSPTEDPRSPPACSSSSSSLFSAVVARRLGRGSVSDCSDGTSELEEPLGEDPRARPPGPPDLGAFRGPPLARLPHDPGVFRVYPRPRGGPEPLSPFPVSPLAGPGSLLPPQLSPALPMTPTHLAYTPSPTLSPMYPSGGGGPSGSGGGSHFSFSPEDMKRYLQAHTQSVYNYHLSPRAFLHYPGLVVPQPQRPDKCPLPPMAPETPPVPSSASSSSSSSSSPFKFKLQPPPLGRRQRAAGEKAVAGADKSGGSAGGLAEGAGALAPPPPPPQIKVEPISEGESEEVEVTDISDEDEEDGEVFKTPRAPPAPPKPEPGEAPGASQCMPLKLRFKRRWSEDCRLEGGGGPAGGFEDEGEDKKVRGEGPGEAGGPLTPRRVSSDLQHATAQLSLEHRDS
The following applies: protein: recombinant; tags: N-terminal GST; dsDNA, one strand shown. The method, boiled down: as §1

For a further assay, the target named is T7, ETV3L (Homo sapiens, UniProt Q6ZN32 1-361).
T7 sequence: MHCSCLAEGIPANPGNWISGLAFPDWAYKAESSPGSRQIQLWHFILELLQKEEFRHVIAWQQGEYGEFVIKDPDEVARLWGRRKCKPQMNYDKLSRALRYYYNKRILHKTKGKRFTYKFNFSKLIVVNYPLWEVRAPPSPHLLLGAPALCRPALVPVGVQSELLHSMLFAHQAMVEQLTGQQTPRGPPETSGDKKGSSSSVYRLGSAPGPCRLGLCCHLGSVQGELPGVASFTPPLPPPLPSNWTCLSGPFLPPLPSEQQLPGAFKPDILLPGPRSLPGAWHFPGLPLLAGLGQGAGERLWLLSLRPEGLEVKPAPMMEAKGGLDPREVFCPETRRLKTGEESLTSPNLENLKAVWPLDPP
The following applies: protein: recombinant; tags: N-terminal GST; dsDNA, one strand shown. The method, boiled down: as §1

Another assay deals with T8, ETS2 (Homo sapiens, UniProt P15036 1-469).
T8 sequence: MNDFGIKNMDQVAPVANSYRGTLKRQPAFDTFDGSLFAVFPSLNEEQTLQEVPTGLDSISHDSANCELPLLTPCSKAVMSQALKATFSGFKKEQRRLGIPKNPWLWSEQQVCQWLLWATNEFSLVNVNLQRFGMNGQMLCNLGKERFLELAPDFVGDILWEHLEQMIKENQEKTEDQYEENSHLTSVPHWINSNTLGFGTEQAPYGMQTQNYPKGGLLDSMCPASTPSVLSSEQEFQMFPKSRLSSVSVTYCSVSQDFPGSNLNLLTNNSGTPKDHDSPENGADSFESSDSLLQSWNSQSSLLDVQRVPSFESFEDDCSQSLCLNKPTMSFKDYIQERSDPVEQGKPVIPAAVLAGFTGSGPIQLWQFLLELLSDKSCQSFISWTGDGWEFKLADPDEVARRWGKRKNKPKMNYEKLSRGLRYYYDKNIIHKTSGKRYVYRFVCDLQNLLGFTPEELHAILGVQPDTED
The following applies: protein: recombinant; tags: N-terminal GST; dsDNA, one strand shown. An outline of the steps:
as §1

Another assay addresses T9, SPDEF (Homo sapiens, UniProt O95238 1-335).
T9 sequence: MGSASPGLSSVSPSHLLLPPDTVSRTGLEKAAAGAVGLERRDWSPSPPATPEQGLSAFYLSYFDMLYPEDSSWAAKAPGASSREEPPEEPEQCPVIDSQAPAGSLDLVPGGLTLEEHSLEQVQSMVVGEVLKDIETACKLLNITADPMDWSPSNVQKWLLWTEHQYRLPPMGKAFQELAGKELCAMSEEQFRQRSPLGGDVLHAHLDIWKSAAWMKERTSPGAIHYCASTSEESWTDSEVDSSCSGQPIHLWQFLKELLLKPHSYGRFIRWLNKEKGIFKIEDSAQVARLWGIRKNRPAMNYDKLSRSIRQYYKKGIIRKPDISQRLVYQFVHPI
The following applies: protein: recombinant; tags: N-terminal GST; dsDNA, one strand shown. The method, boiled down:
as §1

The target in another assay is T10, ETV7 (Homo sapiens, UniProt Q9Y603 1-341).
T10 sequence: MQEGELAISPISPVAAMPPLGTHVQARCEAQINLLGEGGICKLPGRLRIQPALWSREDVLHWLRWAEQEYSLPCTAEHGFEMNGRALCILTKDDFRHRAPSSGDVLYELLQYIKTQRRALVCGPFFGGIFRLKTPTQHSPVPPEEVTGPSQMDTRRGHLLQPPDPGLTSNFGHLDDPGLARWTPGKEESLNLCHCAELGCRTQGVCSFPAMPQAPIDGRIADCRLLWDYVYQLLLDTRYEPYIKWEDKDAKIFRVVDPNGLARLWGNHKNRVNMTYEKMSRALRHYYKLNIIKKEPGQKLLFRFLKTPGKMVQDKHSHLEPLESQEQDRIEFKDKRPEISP
The following applies: protein: recombinant; tags: N-terminal GST; dsDNA, one strand shown. An outline of the steps: as §1

In another assay the target is T11, ELF5 (Homo sapiens, UniProt Q9UKW6-2 1-255).
T11 sequence: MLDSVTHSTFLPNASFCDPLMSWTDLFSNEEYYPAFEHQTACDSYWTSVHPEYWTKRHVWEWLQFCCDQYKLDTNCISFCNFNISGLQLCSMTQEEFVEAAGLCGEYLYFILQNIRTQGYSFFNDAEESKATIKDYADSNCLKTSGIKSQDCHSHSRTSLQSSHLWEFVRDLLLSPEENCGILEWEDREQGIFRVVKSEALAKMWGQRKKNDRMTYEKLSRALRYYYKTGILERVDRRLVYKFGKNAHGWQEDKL
The following applies: protein: recombinant; tags: N-terminal GST; dsDNA, one strand shown. The method, boiled down:
as §1

The target of a further assay is T12, ETV3 (Homo sapiens, UniProt P41162-2 1-143).
T12 sequence: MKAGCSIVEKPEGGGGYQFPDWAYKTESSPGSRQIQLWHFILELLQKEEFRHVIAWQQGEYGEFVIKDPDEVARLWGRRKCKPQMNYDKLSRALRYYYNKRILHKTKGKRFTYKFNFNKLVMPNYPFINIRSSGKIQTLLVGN
The following applies: protein: recombinant; tags: N-terminal GST; dsDNA, one strand shown. An outline of the steps: as §1

The target in another assay is ETV6 (Homo sapiens, UniProt P41212 1-452). The following applies: protein: recombinant; tags: N-terminal GST; dsDNA, one strand shown. An outline of the steps: as §1
Sequence of ETV6 (P41212 whole entry): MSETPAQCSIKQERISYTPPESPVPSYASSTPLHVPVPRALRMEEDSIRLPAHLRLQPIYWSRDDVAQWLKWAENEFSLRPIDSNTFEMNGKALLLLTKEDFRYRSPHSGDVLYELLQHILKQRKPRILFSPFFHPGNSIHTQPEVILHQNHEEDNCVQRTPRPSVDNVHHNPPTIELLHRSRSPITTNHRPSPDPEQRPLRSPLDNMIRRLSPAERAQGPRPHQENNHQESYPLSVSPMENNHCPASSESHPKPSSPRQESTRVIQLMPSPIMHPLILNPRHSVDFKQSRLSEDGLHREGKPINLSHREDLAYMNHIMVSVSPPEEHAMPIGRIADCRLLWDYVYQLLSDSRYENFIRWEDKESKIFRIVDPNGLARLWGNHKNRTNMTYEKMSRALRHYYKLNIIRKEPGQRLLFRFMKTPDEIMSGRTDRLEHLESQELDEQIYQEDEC

Sequence of CRX (O43186 whole entry): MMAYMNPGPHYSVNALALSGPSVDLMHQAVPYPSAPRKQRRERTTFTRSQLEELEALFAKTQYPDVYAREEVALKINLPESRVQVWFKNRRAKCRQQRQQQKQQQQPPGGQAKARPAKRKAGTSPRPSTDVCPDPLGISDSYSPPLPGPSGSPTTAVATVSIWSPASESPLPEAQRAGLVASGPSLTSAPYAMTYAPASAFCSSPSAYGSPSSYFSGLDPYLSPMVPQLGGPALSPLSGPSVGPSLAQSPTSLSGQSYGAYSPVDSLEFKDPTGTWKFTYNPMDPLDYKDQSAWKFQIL
Sequence of ELF4 (Q99607 whole entry): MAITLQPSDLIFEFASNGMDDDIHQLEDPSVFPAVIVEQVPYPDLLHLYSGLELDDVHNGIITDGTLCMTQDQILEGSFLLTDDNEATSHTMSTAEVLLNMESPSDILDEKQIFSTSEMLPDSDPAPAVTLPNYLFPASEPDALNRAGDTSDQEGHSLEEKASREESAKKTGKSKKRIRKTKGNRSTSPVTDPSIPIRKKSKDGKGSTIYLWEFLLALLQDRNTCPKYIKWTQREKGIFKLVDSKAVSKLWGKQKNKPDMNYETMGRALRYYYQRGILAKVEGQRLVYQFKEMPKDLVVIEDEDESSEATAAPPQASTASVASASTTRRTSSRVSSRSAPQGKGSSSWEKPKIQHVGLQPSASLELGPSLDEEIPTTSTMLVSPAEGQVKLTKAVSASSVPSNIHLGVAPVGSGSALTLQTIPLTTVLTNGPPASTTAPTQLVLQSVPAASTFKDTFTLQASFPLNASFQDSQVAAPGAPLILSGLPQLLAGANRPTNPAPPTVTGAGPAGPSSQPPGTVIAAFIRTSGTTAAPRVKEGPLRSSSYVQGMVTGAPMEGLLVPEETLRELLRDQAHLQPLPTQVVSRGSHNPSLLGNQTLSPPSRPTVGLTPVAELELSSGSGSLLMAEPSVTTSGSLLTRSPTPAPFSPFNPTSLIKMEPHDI
Sequence of HSF1 (Q00613 whole entry): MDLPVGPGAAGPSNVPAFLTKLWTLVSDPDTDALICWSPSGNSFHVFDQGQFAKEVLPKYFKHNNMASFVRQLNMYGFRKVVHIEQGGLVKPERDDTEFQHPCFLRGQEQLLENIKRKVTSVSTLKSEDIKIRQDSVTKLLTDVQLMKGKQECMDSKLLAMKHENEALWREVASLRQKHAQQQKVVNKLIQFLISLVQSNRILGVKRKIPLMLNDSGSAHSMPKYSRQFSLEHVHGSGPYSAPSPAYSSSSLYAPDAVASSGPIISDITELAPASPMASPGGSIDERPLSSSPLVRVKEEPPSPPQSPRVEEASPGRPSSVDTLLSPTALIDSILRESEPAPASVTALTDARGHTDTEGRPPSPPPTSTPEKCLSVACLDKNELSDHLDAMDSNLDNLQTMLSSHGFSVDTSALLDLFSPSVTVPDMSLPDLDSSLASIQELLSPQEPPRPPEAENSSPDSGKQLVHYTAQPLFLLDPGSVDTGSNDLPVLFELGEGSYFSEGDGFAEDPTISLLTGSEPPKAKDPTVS
Sequence of ETV5 (P41161 whole entry): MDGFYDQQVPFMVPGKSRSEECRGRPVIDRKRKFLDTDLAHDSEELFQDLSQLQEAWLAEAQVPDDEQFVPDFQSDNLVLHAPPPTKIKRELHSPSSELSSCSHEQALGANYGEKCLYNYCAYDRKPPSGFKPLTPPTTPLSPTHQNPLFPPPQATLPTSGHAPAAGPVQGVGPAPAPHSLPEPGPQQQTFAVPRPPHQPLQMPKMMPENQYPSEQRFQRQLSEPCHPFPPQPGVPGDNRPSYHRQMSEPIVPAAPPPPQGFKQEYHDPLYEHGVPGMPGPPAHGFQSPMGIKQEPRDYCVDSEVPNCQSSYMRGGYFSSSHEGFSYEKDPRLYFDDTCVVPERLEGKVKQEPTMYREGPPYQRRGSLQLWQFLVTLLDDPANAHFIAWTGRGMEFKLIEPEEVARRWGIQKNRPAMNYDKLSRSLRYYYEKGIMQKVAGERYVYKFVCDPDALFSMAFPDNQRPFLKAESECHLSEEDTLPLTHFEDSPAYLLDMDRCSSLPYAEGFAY
Sequence of ETV1 (P50549 whole entry): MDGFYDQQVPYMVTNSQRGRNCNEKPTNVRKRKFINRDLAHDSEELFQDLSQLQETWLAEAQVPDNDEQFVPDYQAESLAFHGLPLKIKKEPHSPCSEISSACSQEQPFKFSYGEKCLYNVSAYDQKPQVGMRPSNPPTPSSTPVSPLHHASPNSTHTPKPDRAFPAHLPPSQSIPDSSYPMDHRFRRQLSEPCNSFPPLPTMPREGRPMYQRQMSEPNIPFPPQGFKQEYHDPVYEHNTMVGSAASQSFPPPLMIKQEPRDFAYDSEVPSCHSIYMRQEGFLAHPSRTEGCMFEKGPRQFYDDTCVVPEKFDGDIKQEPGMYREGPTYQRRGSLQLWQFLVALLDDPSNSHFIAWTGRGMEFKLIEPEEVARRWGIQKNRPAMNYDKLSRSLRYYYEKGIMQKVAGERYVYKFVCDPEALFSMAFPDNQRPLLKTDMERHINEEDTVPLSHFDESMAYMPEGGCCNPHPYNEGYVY

For the sequence CGCTTC, the binding signal in the assay with FEV is 2.28 fold enrichment (6-mer frequency, TF over GST control); in the assay with ETV5, 2.34 fold enrichment (6-mer frequency, TF over GST control); in the assay with HSF1 it was 1.26 fold enrichment (6-mer frequency, TF over GST control); in the assay with SPIC it was 1.77 fold enrichment (6-mer frequency, TF over GST control); with ELF4, 2.02 fold enrichment (6-mer frequency, TF over GST control); in the assay with ELK4, 1.77 fold enrichment (6-mer frequency, TF over GST control). For the same sequence, the binding signal with ETV2 is 1.68 fold enrichment (6-mer frequency, TF over GST control); with ELF3, 1.93 fold enrichment (6-mer frequency, TF over GST control); with CRX it was 1.05 fold enrichment (6-mer frequency, TF over GST control); in the assay with ETV1, 2.03 fold enrichment (6-mer frequency, TF over GST control); in the assay with ERF, 2.11 fold enrichment (6-mer frequency, TF over GST control); with ETV3L it was 2.03 fold enrichment (6-mer frequency, TF over GST control). For the same sequence, the binding signal with ETS2 is 2.07 fold enrichment (6-mer frequency, TF over GST control); in the assay with SPDEF, 2 fold enrichment (6-mer frequency, TF over GST control); with ETV7, 1.9 fold enrichment (6-mer frequency, TF over GST control); with ELF5 it was 2.14 fold enrichment (6-mer frequency, TF over GST control); in the assay with ETV3 it was 2.09 fold enrichment (6-mer frequency, TF over GST control); with ETV6, 2.35 fold enrichment (6-mer frequency, TF over GST control).
